Measurements taken from the supplement of paper PMC6555819.

These sequences were tested on VDR:RXRa (NR concentration 270 nM, RXRa partner concentration 90 nM) (assay: PBM binding z-score (relative to random genomic background probes); higher = stronger binding; sequences stand for … in GC…GCGATTGACAGCGTAGAATGAAGG).
Procedure: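 Protein-binding microarray (Agilent 4x180K custom design, double-stranded 60-nt probes: 5' GC cap, 34-nt variable region, 24-nt constant primer region; full probe sequence given). Purified or IVT nuclear receptor:RXRα heterodimers (3:1 NR:RXRα, mostly 270:90 nM) or homodimers were incubated for 1 h in PBS with 2% milk and no ligand, then detected with Alexa488 antibodies. Fluorescence from o1-orientation probes (~5 replicates averaged) was converted to z-scores against 500 random hg19 background probes. Variable regions are seed direct-repeat (DR0–DR5) sites, all their single-nucleotide variants and half-site ablations.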

Sequence	PBM binding z-score
GCTATTAGTTGAAAGGACAACCGAATGATTCTCG	-0.113
GTACCAAGGTGAATAGGTCATTGATGAGTAGGCG	2.24
ATCGTAAGGTCGAAGGTGAGTATACCCACCCGAA	2.04
ATCTCTAGGTAAAAGTTCAGTTAATCCCGAGGAT	1.44
CCTTCTAGGTCAATGGTCAGCTAAAGCAGCTCGC	1.16
TCGAGTAGGTTACCAATGGGGAATTCAGCTTTCT	0.0458
ATCGAAAGGTCGTGAGGTGAGTATTCAGAAAGGC	3.7
TCATATAGGTAAACAAGTGAAAGTCCGTAAGTTA	1.09
ATATGTATGTTACATCCGGGTCATTCAGGCTATG	3.02
CCTACTGGGCCGAAGGTCATTGATTCCAATGCTC	2.51
CCTACTGGGCGAAAAAGGTCATTGATGCCGATAA	4.21
ATCCCTAGGTAACCAAGTTCAGTGAATGCCGAAC	4.31
TCTTGTAGATCGAAGGTTAAGAAAGCCGAAGCCT	0.313
CCAGAGAGGTGAAAGGTAACTCAGTCTGGTACGC	1.64
GGAACGAGGGCATTCGAGTTGATAGGATGGCGAT	3.74
GCTAGTTGGTCAATAAAAGGTCACACACCGGTCG	4.16
ACTAGTCGGTCAGCTGAGGTCACACACAATTCGG	5.12
GGACCGAGGGCATTCGAGTTGATAGCATGGCGAT	3.66
TCTGTTAGTTGATTAGGGCAACCGAAACAGCGGA	0.452
AGTCAAAGTTCATCTAGGTTACGTAAGATATGCT	5.8

Sequence	PBM binding z-score
AGAACGAAGGCACGCTGAGTTGATAGCAGAGTAG	-0.487
CCTTACCGGTCACGAGGTTATAGCACGACGAGCG	2.17
GCTAACAGGCCATTTGGGTCACTCAATGACGGGC	1.45
GCTATTAGTTGCAAGGGCAACCGAATGATTCTCG	0.134
TCGAGGAGGTTAGGGGCATTCAGAATGGCGTCGA	1.03
GCTAGCAGGCCATTTGGGTCACTCACTGACGGGC	0.766
AATAGCAGGCCAAGGGTCACTCAAGATTAGTCCG	2.92
GCTAGCAGGCCATTTGGGTCACTTAATGACGGGC	0.902
GCGACTGGGGCAAAGCAGGGTACCATAAGGTTGG	-0.276
ATCTCGAGGTAACCAAGTTCAGTGAATGCCGAAC	5.47
CGAACTAGGTCATTGACAGGACAGCGAATAGTAA	2.05
TCTAGTTGGTCAAAGGTAACACACTCGAAATGCG	1.7
CAAACTAGGTAAAGGTCAAAGTCGGTTTGTGCCA	5.38
GTAGACAGGTGAAACGCAGGTAACTCAGGGTGGC	-0.214
ATCTCTAGGTAAGACTTAGTTCAGTGAAGAACGC	0.582
TCTTGTAGCTCAACAGGAGGTTAAGAAAGATCGA	0.0738
ACAGACCGGTGATGAAGGTAACTCAGGCTATCAT	-0.216
TCTCTTAGTTGATTAGGGCAACCGAAACAGCGGA	0.558
TCTTGTAGATCAAGAGGAGGTTAAGAAAGATCGA	0.632
TAGCCTAGGTCATGCGGACCAGTATAGTGTCGGC	1.99
